Results from PubChem BioAssay (Tox21).
Inconclusive results are not listed. Activity calls are given as the source filed them. Unless noted, calls come from the whole dose curve.

Key:
[1] = Nuclear factor erythroid 2-related factor 2/antioxidant responsive element (Nrf2/ARE) small molecule agonists: qHTS cell viability counter screen in human keratinocytes (AID 1919968; active = well fitted curve in the direction sought with a large enough effect in the repeat runs; an effect the other way counts as inactive or inconclusive; note: nearly all actives have a fitted effect of over 55% in size)
Procedure, shortened: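 Viability counter-screen: KeratinoSens reporter cells, DMSO-delivered compounds, 23 h at 37 C, CellTiter-Fluor fluorescence.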

[2] = Nuclear factor erythroid 2-related factor 2/antioxidant responsive element (Nrf2/ARE) small molecule agonists: luciferase reporter gene qHTS assay in human keratinocytes (AID 1919969); note: nearly all actives have a fitted effect of over 35% in size
[3] = biological target: Gonadotropin-releasing hormone receptor (Homo sapiens) (UniProt P30968); test: Human gonadotropin-releasing hormone receptor (GnRHR) small molecule agonists, calcium flux assay in GnRHR-HEK293 cells (AID 1920063); note: nearly all actives have a fitted effect of over 35% in size
Procedure, shortened: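 Tox21-format agonist screen using human GnRHR-expressing HEK293 cells and a fluorescent calcium dye; kinetic 3-min fluorescence reading after compound addition, 15-point concentration series run in triplicate.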

[4] = biological target: KiSS-1 receptor (Homo sapiens) (UniProt Q969F8); test: Human kisspeptin (KISS1R) small molecule agonists, calcium flux assay in KISS1R-HEK293 cells (AID 1920064; active = well fitted curve in the direction sought with a large enough effect in the repeat runs; an effect the other way counts as inactive or inconclusive)
Procedure, shortened: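 Intracellular calcium mobilization in KISS1R-HEK293 cells was recorded by fluorescence (Ex/Em 480/540) for 3 min following compound addition to cells pre-loaded 1 h with calcium dye.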

[5] = G protein-coupled receptor (GPCR) small molecule agonists, calcium flux assay: HEK293 wild type cell line counter screen (AID 1920065)
Procedure, shortened: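 In this agonist-mode screen, ATP is the positive control and DMSO the vehicle. Cells grow 18 h before a 1 h dye incubation at 37 C; signal is taken at Ex/Em 480/540 over 3 min.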

[6] = p53 small molecule agonists, cell-based qHTS assay with human liver microsomes (AID 1963577);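 note: p53 response element beta-lactamase reporter cells with liver microsomes plus NADPH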
Procedure, shortened: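 p53RE-bla cells; 5 h settle, 37 C/5% CO2; cpd + HLM 0.5 mg/mL + NADPH 0.5 mg/mL (final); 16 h 37 C; LiveBLAzer 2 h RT dark; fluorescence readout.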

[7] = p53 small molecule agonists, cell-based qHTS assay with rat liver microsomes (AID 1963578)
Procedure, shortened: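 Rat liver microsome activation: microsomes 0.5 mg/mL, NADPH 0.5 mg/mL final; p53RE-bla cells, 16 h 37 C; LiveBLAzer readout, 2 h RT dark.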

[8] = p53 small molecule agonists, cell-based qHTS assay (AID 1963582; active = well fitted activation curve with a large enough effect in the signal ratio in the repeat runs, not every such curve was filed as active; the % refers to the signal ratio)
Procedure, shortened: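 Agonist activity was scored from beta-lactamase FRET fluorescence in p53RE-bla cells treated 16 h at 37 C with compounds in DMSO, substrate incubation being 2 h at room temperature.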

[9] = biological target: 5-hydroxytryptamine receptor 2A (Homo sapiens) (UniProt P28223); test: 5-hydroxytryptamine receptor 2A (HTR2A) small molecule antagonists, cell-based qHTS assay (AID 1963586); note: nearly all actives have a fitted effect of over 45% in size
Procedure, shortened: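 Antagonist-mode intracellular calcium assay: DOI (4 nM) added after 5 min compound pre-incubation at room temperature to dye-loaded HTR2A-CHO cells. Fluorescence followed for 3 min, sampled every second.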

[10] = biological target: 5-hydroxytryptamine receptor 2A (Homo sapiens) (UniProt P28223); test: 5-hydroxytryptamine receptor 2A (HTR2A) small molecule agonists, cell-based qHTS assay (AID 1963587); note: nearly all actives have a fitted effect of over 30% in size
Procedure, shortened: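 HTR2A-CHO cells, plated 18 h at 37 C/5% CO2, dye-loaded 1 h at 37 C; compounds in DMSO added by pin tool (agonist mode). Intracellular calcium flux read as kinetic fluorescence on FDSS over 2 min at 1 s intervals.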

[11] = biological target: Muscarinic acetylcholine receptor M1 (Homo sapiens) (UniProt P11229); test: Cholinergic receptor muscarinic 1 (CHRM1) small molecule antagonists, cell-based qHTS assay (AID 1963588); note: nearly all actives have a fitted effect of over 40% in size
Procedure, shortened: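 CHRM1-CHO calcium-flux assay, antagonist mode. Cells were seeded 18 h, dye-loaded 1 h at 37 C and given compound for 5 min at RT, then acetylcholine was added at 50nM. FDSS fluorescence was read 3 min; 15 concentrations, three runs.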

[12] = biological target: Muscarinic acetylcholine receptor M1 (Homo sapiens) (UniProt P11229); test: Cholinergic receptor muscarinic 1 (CHRM1) small molecule agonists, cell-based qHTS assay (AID 1963589); note: nearly all actives have a fitted effect of over 35% in size
Procedure, shortened: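 Stable CHRM1-CHO cells (human receptor) were incubated 18 h, dye-loaded for 1 h at 37 C and exposed to test compounds for agonist activity, with calcium-dependent fluorescence followed kinetically.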

[13] = cAMP Responsive Elements (CRE) small molecule agonists, cell-based qHTS assay (AID 1963590)
Procedure, shortened: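 FRET-based beta-lactamase readout (LiveBLAzer B/G, 2 h RT) quantified CRE activation in HEK 293T CRE-bla cells after 3 h treatment with DMSO-dissolved compounds.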

[14] = cAMP Responsive Elements (CRE) small molecule antagonists, cell-based qHTS assay (AID 1963591; active = well fitted inhibition curve with a large enough effect in the signal ratio in the repeat runs, not every such curve was filed as active; the % refers to the signal ratio)
Procedure, shortened: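 qHTS in CRE-bla HEK 293T cells: compound in DMSO, then 0.25 uM NKH477 (final), 3 h at 37 °C/5% CO2; beta-lactamase FRET read-out after 2 h substrate incubation.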

[15] = biological target: Beta-2 adrenergic receptor (Homo sapiens) (UniProt P07550); test: Adrenergic beta2 receptor (ADRB2) small molecule antagonists, cell-based qHTS assay (AID 1963592); note: series mostly up to about 92 µM; nearly all actives have a fitted effect of over 50% in size
Procedure, shortened: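 Cells (CHO, stable ADRB2 overexpression) incubated 18-20hr at 37C; compounds added from DMSO; agonist mix (1nM isoproterenol, 100uM IBMX, 25uM Ro-20-1724) added; 0.5hr RT; d2-cAMP and anti-cAMP-cryptate added; 1hr RT; 665/615 nm read.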

[16] = biological target: D(2) dopamine receptor (Homo sapiens) (UniProt P14416); test: Dopamine D2 receptor (DRD2) small molecule agonists, cell-based qHTS assay (AID 1963594); note: nearly all actives have a fitted effect of over 35% in size
Procedure, shortened: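 HEK293 cells stably expressing DRD2 were cultured 24 h at 37 C, then given Ro20-1724 (0.1 mM final) and compounds for 10 min at room temperature. NKH477 (200nM) was then added for 30 min. cAMP was read by HTRF.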

[17] = biological target: D(2) dopamine receptor (Homo sapiens) (UniProt P14416); test: Dopamine D2 receptor (DRD2) small molecule antagonists, cell-based qHTS assay (AID 1963595; active = well fitted inhibition curve with a large enough effect in the signal ratio in the repeat runs, with a control signal flat; the % refers to the signal ratio)
Procedure, shortened: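 Antagonist mode in DRD2-HEK293 cells: after compound addition with 0.1 mM Ro20-1724, cells received quinpirole (12 nM) and NKH477 (200 nM) for 30 min at room temperature; HTRF cAMP read after 1 h detection.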

[18] = p53 small molecule agonists, cell-based qHTS assay with human liver microsomes: qHTS cell viability counter screen (AID 1963579); note: nearly all actives have a fitted effect of over 45% in size
Procedure, shortened: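 Luminescent CellTiter-Glo read-out, 30 min at room temperature, gauged cytotoxicity in p53RE-bla cells exposed 16 h at 37 C to DMSO-dissolved compounds with metabolic activation by human liver microsomes and NADPH, each 0.5 mg/mL final.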

[19] = p53 small molecule agonists, cell-based qHTS assay: qHTS cell viability counter screen (AID 1963581); note: nearly all actives have a fitted effect of over 45% in size
Procedure, shortened: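 Compounds are pinned onto HCT-116 p53RE-bla cells and left 16 h at 37 C. Following the reporter FRET read, ATP is quantified by CellTiter-Glo luminescence after 30 min at room temperature.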

[20] = biological target: Beta-2 adrenergic receptor (Homo sapiens) (UniProt P07550); test: Adrenergic beta2 receptor (ADRB2) small molecule agonists, cell-based qHTS assay (AID 1963593);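 note: CHO cells stably overexpressing human ADRB2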
Procedure, shortened: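 CHO cells stably over-expressing ADRB2 were plated overnight at 37C, then dosed with compounds plus a stimulation mix containing 100uM IBMX and 25uM Ro-20-1724 for 0.5hr at room temperature. cAMP was measured by HTRF competition, 1hr.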

Measured: Potency

Chain of 5-hydroxytryptamine receptor 2A (Homo sapiens) (P28223 whole entry, looked up): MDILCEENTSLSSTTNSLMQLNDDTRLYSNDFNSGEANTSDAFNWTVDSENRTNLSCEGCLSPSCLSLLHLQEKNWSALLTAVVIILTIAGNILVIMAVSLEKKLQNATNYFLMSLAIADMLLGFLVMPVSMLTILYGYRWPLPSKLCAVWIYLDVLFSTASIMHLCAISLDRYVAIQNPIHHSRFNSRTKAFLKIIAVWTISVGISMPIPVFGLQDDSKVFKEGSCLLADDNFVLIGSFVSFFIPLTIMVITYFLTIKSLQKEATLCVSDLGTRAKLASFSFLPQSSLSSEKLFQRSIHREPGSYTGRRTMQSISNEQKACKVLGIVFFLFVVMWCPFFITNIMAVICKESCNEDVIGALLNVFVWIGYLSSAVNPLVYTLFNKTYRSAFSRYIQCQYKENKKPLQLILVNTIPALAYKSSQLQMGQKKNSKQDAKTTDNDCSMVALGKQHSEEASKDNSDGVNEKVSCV
Chain of KiSS-1 receptor (Homo sapiens) (Q969F8 whole entry, looked up): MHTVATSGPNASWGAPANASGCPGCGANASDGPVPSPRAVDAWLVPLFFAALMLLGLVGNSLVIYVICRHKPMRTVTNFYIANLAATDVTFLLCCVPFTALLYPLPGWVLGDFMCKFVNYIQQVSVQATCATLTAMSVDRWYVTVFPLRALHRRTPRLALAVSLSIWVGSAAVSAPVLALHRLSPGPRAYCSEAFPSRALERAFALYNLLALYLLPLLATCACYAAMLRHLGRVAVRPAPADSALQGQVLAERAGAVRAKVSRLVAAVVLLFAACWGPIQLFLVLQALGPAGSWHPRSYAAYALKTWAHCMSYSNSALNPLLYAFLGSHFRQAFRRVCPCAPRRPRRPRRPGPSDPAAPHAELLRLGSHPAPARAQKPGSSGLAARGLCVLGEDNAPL
Chain of D(2) dopamine receptor (Homo sapiens) (P14416 whole entry, looked up): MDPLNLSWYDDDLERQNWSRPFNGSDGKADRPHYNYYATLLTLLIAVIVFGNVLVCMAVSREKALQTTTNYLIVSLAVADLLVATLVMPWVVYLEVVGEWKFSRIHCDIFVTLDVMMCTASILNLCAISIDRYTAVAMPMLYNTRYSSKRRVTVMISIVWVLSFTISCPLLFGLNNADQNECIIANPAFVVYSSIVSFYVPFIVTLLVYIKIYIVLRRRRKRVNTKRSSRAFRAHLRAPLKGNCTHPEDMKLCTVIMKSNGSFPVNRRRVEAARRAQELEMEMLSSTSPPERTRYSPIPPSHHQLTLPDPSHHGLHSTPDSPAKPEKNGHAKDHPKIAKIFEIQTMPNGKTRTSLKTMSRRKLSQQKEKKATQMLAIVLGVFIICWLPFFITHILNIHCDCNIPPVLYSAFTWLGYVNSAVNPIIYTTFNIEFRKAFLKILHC
Chain of Beta-2 adrenergic receptor (Homo sapiens) (P07550 whole entry, looked up): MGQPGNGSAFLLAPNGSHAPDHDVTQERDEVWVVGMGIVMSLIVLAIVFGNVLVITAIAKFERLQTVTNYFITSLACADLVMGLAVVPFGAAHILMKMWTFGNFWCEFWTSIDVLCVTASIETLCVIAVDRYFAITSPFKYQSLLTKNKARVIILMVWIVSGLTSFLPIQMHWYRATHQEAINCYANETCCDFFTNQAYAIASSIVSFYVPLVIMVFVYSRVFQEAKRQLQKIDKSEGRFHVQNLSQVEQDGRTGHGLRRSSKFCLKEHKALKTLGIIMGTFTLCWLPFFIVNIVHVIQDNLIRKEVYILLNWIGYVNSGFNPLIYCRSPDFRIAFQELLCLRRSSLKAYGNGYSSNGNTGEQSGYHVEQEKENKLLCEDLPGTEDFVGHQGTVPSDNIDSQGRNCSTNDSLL
Chain of Muscarinic acetylcholine receptor M1 (Homo sapiens) (P11229 whole entry, looked up): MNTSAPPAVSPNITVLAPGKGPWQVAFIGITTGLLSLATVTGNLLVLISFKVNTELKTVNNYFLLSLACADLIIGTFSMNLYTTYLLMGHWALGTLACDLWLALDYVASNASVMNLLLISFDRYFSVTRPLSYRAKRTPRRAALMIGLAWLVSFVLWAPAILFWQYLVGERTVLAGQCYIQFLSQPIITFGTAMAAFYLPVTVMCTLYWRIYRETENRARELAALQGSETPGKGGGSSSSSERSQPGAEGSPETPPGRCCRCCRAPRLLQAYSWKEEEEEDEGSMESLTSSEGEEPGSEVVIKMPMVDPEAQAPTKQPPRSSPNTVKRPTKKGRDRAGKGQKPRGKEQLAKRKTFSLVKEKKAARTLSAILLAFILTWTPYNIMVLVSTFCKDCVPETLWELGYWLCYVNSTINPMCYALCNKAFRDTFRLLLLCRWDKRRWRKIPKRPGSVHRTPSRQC
Chain of Gonadotropin-releasing hormone receptor (Homo sapiens) (P30968 whole entry, looked up): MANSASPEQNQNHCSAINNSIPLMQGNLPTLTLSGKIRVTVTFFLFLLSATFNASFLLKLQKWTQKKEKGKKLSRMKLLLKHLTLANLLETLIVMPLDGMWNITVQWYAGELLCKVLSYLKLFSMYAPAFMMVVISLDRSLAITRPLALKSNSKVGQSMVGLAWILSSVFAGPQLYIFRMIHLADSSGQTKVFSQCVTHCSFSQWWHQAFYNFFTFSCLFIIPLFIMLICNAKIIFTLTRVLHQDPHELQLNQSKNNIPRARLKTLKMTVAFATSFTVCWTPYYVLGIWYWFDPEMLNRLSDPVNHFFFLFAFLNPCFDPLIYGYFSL

N#[N+]c1ccc2c(S(=O)(=O)[O-])cccc2c1O
not listed: [18] | [19] | [20]
inactive: all other assays above

CC(=O)O[C@H](CC(=O)[O-])C[N+](C)(C)C
not listed: [7] | [20]
inactive: all other assays above

CCCCCCCCc1ccc(Nc2ccc(CCCCCCCC)cc2)cc1
not listed: [7] | [13] | [14]
inactive: all other assays above

CCOCCOCCOCCO
not listed: [7]
inactive: all other assays above

COc1ccc(C)cc1
not listed: [7]
inactive: all other assays above

CCCCCCCCCCCC(=O)OCC(C)OC(=O)CCCCC(=O)O (stereo unspecified)
not listed: [7] | [20]
inactive: all other assays above

CC(=O)N1CCN(c2ccc(O)cc2)CC1
not listed: [7] | [20]
inactive: all other assays above
